Columns and labels:
Settings in all cases: concentration: 1 μM,replicates: in singlicate; n = 1
LCK = system: LCK
LIMK1 = system: LIMK1
LIMK2 = system: LIMK2
LKB1 = system: T1, LKB1
T1 construct: gene STK11

LOK = system: T2, LOK
T2 construct: gene STK10

LRRK2 = system: LRRK2
LTK = system: LTK
LYN = system: LYN
LZK = system: T3, LZK
T3 construct: gene MAP3K13

MAK = system: MAK
MAP3K15 = system: MAP3K15
MAP3K1 = system: MAP3K1
MAP3K2 = system: MAP3K2
MAP3K3 = system: MAP3K3
MAP3K4 = system: MAP3K4
MAP4K2 = system: MAP4K2
MAP4K3 = system: MAP4K3
MAP4K4 = system: MAP4K4
MAP4K5 = system: MAP4K5
MAPKAPK2 = system: MAPKAPK2
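Also: KINOMEscan kinase panel screen.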

SMILES	%Inh (LCK) [%]	%Inh (LIMK1) [%]	%Inh (LIMK2) [%]	%Inh (LKB1) [%]	%Inh (LOK) [%]	%Inh (LRRK2) [%]	%Inh (LTK) [%]	%Inh (LYN) [%]	%Inh (LZK) [%]	%Inh (MAK) [%]	%Inh (MAP3K15) [%]	%Inh (MAP3K1) [%]	%Inh (MAP3K2) [%]	%Inh (MAP3K3) [%]	%Inh (MAP3K4) [%]	%Inh (MAP4K2) [%]	%Inh (MAP4K3) [%]	%Inh (MAP4K4) [%]	%Inh (MAP4K5) [%]	%Inh (MAPKAPK2) [%]
Cn1ccc2ncnc(Oc3ccc(NC(=O)Nc4cccc(C(F)(F)F)c4)c(Cl)c3)c21	79	0	0	11	99.9	0	56	63	0	28	0	0	6	0	4	6	0	12	1	0
Cn1ccc2ncnc(Oc3ccc(NC(=O)Nc4ccnc(C(F)(F)F)c4)c(Cl)c3)c21	0	16	0	8	94	0	100	6	7	5	0	0	0	6	0	0	3	0	0	1
FC(F)(F)c1cc(Br)cc(Nc2nccc(-c3cnn4ncccc34)n2)c1 [GW810578]	4	0	0	14	25	58	18	8	0	55	0	3	14	29	15	41	7	0	18	0
C[C@@H](Oc1cc(-n2cnc3cc(-c4cnn(C)c4)ccc32)sc1C(N)=O)c1ccccc1Cl [GSK580432]	94.8	0	0	57	99.9	68	25	38	0	0	12	90.6	20	20	37	60	93.8	32	98.9	0
O=C(Nc1cccc(C(F)(F)F)c1)c1cccc(Oc2ccc3nccn3n2)c1	63	0	8	0	24	0	45	37	20	0	1	21	19	0	22	0	8	14	23	0
COc1ccc(Nc2nccc(N3CCC(NC(=O)c4cccc(C#N)c4)C3)n2)cc1 (stereo not shown) [GSK1379730]	23	0	0	2	0	31	0	0	0	26	0	1	0	0	40	0	0	16	10	0
O=C(Nc1n[nH]c2cc(-c3ccco3)ccc12)C1CC1 [SB-737447]	3	0	0	0	3	0	0	0	0	4	17	0	23	24	0	2	5	21	0	0
CSc1nccc(-c2c(-c3ccc(F)cc3)ncn2CCCN2CCOCC2)n1.Cl [SB-217146]	0	3	0	0	8	0	4	0	0	0	0	0	23	1	0	0	0	0	0	0
